# An excerpt weighted towards active compounds, which were near 2.4% of everything screened.
# ADAM17 inh: inhibitors of human ADAM17. inhibition, % at 6.95 µM. AID 720648. P78536. recombinant ADAM17, EDANS/DABCYL FRET peptide cleavage. actives 0.83% (n = 370,000);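 active = inhibition above the mean of compounds lying between control limits plus 3 SD, set per campaign, cut at about 8.5% in these data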;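 also: 0% = DMSO-only wells as the low control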
# NRP1-CendR mod: modulators of CendR peptide binding to human neuropilin-1; O14786; FAM-RPARPAR peptide binding to NRP-1, fluorescence polarization; inhibition, % at 25 µM; actives 0.85% (n = 360,000); AID 602438;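 active = inhibition or corrected inhibition above about 18%, plus a signal ratio from 0.5 to 1.5, limit read from the data, passing the limit was not always enough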
# Target sequence (O14786 whole entry, looked up): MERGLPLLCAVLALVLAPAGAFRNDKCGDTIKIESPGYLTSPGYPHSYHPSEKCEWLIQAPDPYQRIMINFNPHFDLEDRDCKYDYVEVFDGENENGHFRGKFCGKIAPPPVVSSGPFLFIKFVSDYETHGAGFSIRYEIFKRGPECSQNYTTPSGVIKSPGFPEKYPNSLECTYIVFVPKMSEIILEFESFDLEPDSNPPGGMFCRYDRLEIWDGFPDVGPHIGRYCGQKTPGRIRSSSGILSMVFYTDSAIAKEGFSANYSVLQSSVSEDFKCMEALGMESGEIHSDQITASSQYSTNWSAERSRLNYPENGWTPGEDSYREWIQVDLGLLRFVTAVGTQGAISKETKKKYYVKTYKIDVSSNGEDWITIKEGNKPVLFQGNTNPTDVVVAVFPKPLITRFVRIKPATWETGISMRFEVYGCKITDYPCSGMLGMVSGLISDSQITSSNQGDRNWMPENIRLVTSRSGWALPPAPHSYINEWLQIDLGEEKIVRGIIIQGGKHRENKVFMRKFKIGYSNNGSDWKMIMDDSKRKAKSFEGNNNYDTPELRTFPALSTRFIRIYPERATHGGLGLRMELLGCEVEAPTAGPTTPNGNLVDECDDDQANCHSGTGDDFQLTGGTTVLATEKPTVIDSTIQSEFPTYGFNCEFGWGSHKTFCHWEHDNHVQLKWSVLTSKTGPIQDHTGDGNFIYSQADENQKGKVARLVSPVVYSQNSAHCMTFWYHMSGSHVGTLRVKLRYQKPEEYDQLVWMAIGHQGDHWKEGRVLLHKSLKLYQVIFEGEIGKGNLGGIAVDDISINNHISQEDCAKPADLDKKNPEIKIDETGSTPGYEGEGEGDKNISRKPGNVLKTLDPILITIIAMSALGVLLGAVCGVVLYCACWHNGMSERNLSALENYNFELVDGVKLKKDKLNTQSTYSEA
# ADAM10 inh: ADAM10 inhibition, QFRET primary screen; O14672; recombinant ADAM10, EDANS/DABCYL FRET peptide cleavage, 3 h; inhibition, % at 7 µM; actives 0.62% (n = 370,000);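 active = inhibition above a per-campaign cutoff equal to the mean of compounds falling between control-based bounds plus 3 SD, cut at about 20% in these data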;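 also: 0% = DMSO wells while the 100% control is not disclosed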
# A3G deaminase: APOBEC3G (human) deaminase inhibition. actives 0.28% (n = 330,000). recombinant A3G, ssDNA deamination FAM/TAMRA fluorescence. inhibition, % at 20 µM. Q9HC16. AID 493012;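 active = inhibition of at least 40% at 20 µM, with no more than 30% in the related APOBEC3A deaminase screen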;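 also: plate controls were DMSO wells with A3G for no effect and wells lacking A3G enzyme for full effect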
# APOBEC3A inh: human APOBEC3A DNA deaminase inhibition. inhibition, % at 20 µM. actives 0.41% (n = 330,000). P31941. AID 493011. recombinant A3A, FAM/TAMRA ssDNA deamination fluorescence;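 active = at least 40% inhibition at 20 µM here, with at most 30% in a related deaminase screen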;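 also: plate controls were A3A with DMSO for no effect and wells lacking A3A enzyme for full effect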
# Starred values were filed as active, the others as inactive; x = no result given.
SMILES,ADAM17 inh,NRP1-CendR mod,ADAM10 inh,A3G deaminase,APOBEC3A inh
CN(C)c1ccc(/C=C/c2cccc[n+]2[O-])cc1,2.8,-43.3,2.8,-8.0,-4.1
CN1C(=O)[C@@]2(C3=C(CCCC3=O)OC3=C2C(=O)CC(C)(C)C3)c2ccccc21,-1.8,x,-2.5,x,x
Cc1ccc(N2CCN(S(=O)(=O)N3CCCCCC3)CC2)cc1Cl,-4.0,0.6,2.9,-8.4,2.6
CC(C)(C)OC(=O)N1C[C@@]23C[C@H](c4cccc(F)c4)[C@@H](C[C@@H]2S1(=O)=O)O3,-4.0,x,-9.9,x,x
COc1cc(C(=O)NCc2ccccc2)cc(Br)c1OC,0.8,21.3*,8.3,-1.7,-0.7
COc1ccc(OCc2nn3c(-c4ccccc4)nnc3s2)cc1,-2.3,x,-7.7,x,x
COc1ccc(OC)c(NC(=O)Nc2c(O)ccc3ccccc23)c1,-11.6,-11.5,-19.6,5.9,-0.7
CCOc1ccccc1OCC(=O)NN1Cc2ccccc2C1=N,-4.0,19.1*,-1.4,-3.0,-0.6
CC1CCCN(C(=O)c2ccc3c(c2NCCO)C(=O)c2ccccc2C3=O)C1 (stereo not given),0.8,18.8*,2.0,0.0,0.8
COc1cccc(NS(=O)(=O)c2ccc(C)c(C(=O)N3CCCCC3)c2)c1,-2.4,20.4*,-4.0,-6.2,-1.1
CCOc1ccccc1N1CCN(C(=O)c2ccncc2)CC1,-3.4,43.2*,1.9,-7.4,-5.1
CN(c1ccccc1)S(=O)(=O)c1cccc(NC(=O)CSc2nncn2C)c1,-1.9,23.5*,-7.9,-5.9,2.6
O=C1CCC/C=C\C[C@@H](CC(=O)N(CCO)Cc2ccccc2)C(=O)N2CCC[C@H]2CO1,-4.6,27.7*,11.2,-2.0,-3.6
COc1ccccc1C=NNc1ccc([N+](=O)[O-])cn1,-3.8,24.1*,-1.4,x,x
CCOc1ccc2[nH]cc(C(=O)NCc3ccc(F)cc3)c(=O)c2c1,-5.9,39.0*,-8.5,0.9,-3.1
O=C(COc1ccc(Br)cc1CO)Nc1ccc(S(=O)(=O)N2CCCCC2)cc1,7.0,25.4*,9.3,-7.3,-3.3
O=C1C(Br)=Cc2cccc3cccc1c23,-7.3,26.6*,-18.9,x,x
COc1cc2c(-c3ccccc3O)nc3c(c(C)nn3-c3ccccc3)c2cc1OC,-15.7,32.9*,-46.0,0.2,1.1
Cc1cccc(C)c1NC(=O)C1(C)CCC(=O)N1C1CCN(Cc2ccccc2)CC1 (stereo not given),-2.3,20.7*,-3.5,x,x
COc1ccc(C(=O)Nc2ccc3c(c2)OCCO3)cc1S(=O)(=O)N1CCOCC1,0.2,2.7,-4.3,3.0,32.6
CC(Cl)C(=O)c1c(N)n(C)c(=O)n(C)c1=O (stereo not given),x,40.0*,x,-6.2,-6.3
COC(=O)C(Cc1c[nH]c2ccccc12)NC(=O)c1cccs1 (stereo not given),-2.0,-0.3,-2.5,-5.3,-3.6
CC1CC(C)CN(CCCSc2ccccc2)C1 (stereo not given),-7.8,29.5*,-16.8,-3.1,7.2
Cc1cc(NC(=O)COC(=O)c2ccc(NS(=O)(=O)c3ccc(C)c(C)c3)cc2)no1,2.0,3.3,6.5,3.5,0.4
CCc1nc(SCc2ccc(Br)cc2)n[nH]1,-1.4,2.6,-1.1,-10.7,-4.2
SMILES,ADAM17 inh,NRP1-CendR mod,ADAM10 inh,A3G deaminase,APOBEC3A inh
CC1=[N+](C)N(c2ccccc2)C(=O)C1N=Cc1ccccc1Cl (stereo not given),-3.2,18.4*,7.8,-7.2,-4.8
CC1CCN(CC(=O)Nc2ccccc2C(=O)c2ccccc2)CC1,0.2,15.7,-0.3,-4.4,-1.8
COC[C@H]1CCCN1c1cccc2c1S(=O)(=O)N(C1CC1)CC[C@@H](C)O2,-8.2,x,-14.7,x,x
O=C(N[C@@H](Cc1cccnc1)C(=O)N1CCC[C@H]1C(=O)NC1CCCC1)C1CC1,-6.8,x,-12.1,x,x
CCN(C(=O)COC(=O)CNC(=O)c1ccc(F)cc1)C1CCS(=O)(=O)C1 (stereo not given),-3.5,28.0*,1.8,-7.8,-1.6
CN1CCCCC(NC(=O)c2ccc(F)c(F)c2)C1=O (stereo not given),-2.9,x,2.3,x,x
O=C(CCl)N1CCN2C(=O)c3ccccc3C12c1ccc(Cl)cc1 (stereo not given),0.0,-6.6,2.3,-8.6,1.3
COC(=O)c1ccc2c(=O)n(CCCCCC(=O)NC3CCCCC3)c(=O)[nH]c2c1,-3.9,x,-30.4,x,x
Cc1ccc(S(=O)(=O)/N=S(/C)c2ccccc2)cc1 (stereo not given),-0.6,31.6*,-3.7,-3.1,-0.9
COC1=C(N)C(=O)c2nc(C)ccc2C1=O,6.1,30.9*,-5.3,x,x
CC(C)N1CC2=C(OC(N)=C(C#N)C2c2cccnc2)/C(=C/c2cccnc2)C1 (stereo not given),-8.4,25.6*,-21.3,-4.7,-4.1
CC(C)(C)OC(=O)C[C@H]1C/C=C\C[C@@H](CC(=O)NCCO)C(=O)NC[C@@H](c2ccccc2)OC1=O,-1.9,20.1*,-4.0,-8.7,-3.9
C[C@H](CO)N1C[C@H](C)[C@@H](CN(C)C(=O)Nc2ccc3c(c2)OCO3)Oc2c(NC(=O)Nc3ccc(C(F)(F)F)cc3)cccc2C1=O,9.4*,10.9,11.2,-0.4,2.6
Cc1nnsc1C(=O)NNc1ccc(C(C)C)cc1,-5.8,-7.2,9.6,-10.1,-2.6
COC(=O)c1ccc(C)c(NC(=O)Cc2coc3cc(OC)ccc23)c1,-0.7,31.7*,3.8,-3.0,-2.3
O=c1cc[nH]c2ccc([N+](=O)[O-])cc12,-1.6,33.8*,-5.0,-0.9,0.9
S=c1nc(-c2cccc(Cl)c2)[nH][nH]1,-9.1,3.6,-32.8,x,x
CCN(CC)S(=O)(=O)c1ccc(NC(=O)c2cccs2)cc1,0.1,6.3,-1.4,-6.5,-2.0
O=C(NCC(=O)N1CCN(C(c2ccccc2)c2ccccc2)CC1)c1ccc(Br)o1,0.1,8.2,1.0,-5.6,7.6
C/C(=N\N=c1/sc2ccccc2n1C)c1ccccn1,-0.6,26.5*,1.4,-7.1,-2.1
CC(C)N1CCCCC(NC(=O)c2ccccc2)C1=O (stereo not given),-8.7,x,-13.9,x,x
COC(=O)CN1CCN(C(=O)c2csc3ccccc23)CC1,-0.3,x,-2.3,x,x
O=C1CCC[C@H]2[C@@H](Cc3ccccc3)[C@@H](O)CC[C@]23CCCN13,0.6,x,-0.5,x,x
CCOC(=O)NC(NC(=S)Nc1ccc(OCC)cc1)C(Cl)(Cl)Cl (stereo not given),0.0,3.9,-1.6,-5.6,5.9
c1ccc(CC(Nc2cccnc2)c2ccccc2)cc1 (stereo not given),-4.8,x,-11.5,x,x
COc1ccc(Oc2c(-c3cccs3)cnn(-c3ccc(C)cc3)c2=O)cc1,-3.2,x,-8.2,x,x
CC(C(=O)NCC1CCCO1)N1C(=O)C2C3CC(C(Br)C3Br)C2C1=O (stereo not given),-4.4,19.1*,-5.2,-1.0,0.0

# High-throughput results deposited in PubChem by several laboratories.
